Rows were chosen to be rich in hits. Some 6.1% of all compounds tested hit in one or more screens of this group.
ERG-DNA inh: blocks human ERG Ets domain binding to DNA; Potency, µM (doses to about 76.9 µM), for inactives: at the highest dose FP activity, negative = inhibition, hits mostly inhibitors; AID 624246; P11308; fluorescence polarization, His-ERG Ets domain / labelled DNA; 370,000 compounds, 0.028% hits; active = well fitted inhibition curve with a large enough effect in the polarisation, with a control signal flat; inconclusive = small, poorly fitted or top-dose-only effect, or effect the other way, or a change in a side signal; inactive = no such curve, though single readings can be large or run the other way; the % refers to the polarisation;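 note: polarization taken with two DNA probes labelled with fluorescein and Texas red; potency is the fitted concentration of half-maximal effect; % of control where 0% means no effect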
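His-tagged ERG Ets domain (1 uM in the protein solution; 300mM KCl, 50mM Tris-HCl, 1mM EDTA, 1mM DTT, pH 7.5) received compound, then a probe mix of 5 nM fluorescein-DNA and 100nM Texas-615-DNA. Fluorescence polarization was read for both dyes.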
D1 ag: agonists of human D1 dopamine receptor; 360,000 compounds, 1% hits; HEK293 T-REx D1 cells, calcium flux, agonist mode; activation, % at 2 µM; AID 504660; P21728; in the data active = activation above about 30%; note: 0% is about no effect
Target sequence (P21728 whole entry, looked up): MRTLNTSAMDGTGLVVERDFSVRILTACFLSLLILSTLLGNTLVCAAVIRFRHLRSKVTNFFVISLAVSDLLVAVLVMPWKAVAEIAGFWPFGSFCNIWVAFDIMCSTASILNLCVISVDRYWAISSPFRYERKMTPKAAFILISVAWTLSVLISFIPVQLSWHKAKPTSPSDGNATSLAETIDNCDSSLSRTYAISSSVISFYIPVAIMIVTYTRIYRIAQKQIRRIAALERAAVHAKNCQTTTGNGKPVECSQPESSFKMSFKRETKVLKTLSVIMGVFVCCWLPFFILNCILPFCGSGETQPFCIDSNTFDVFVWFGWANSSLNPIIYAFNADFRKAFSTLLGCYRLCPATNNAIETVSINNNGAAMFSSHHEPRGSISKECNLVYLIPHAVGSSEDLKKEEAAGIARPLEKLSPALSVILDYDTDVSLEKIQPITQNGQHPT
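Agonism was scored from calcium flux recorded over 180 s (1 read/s) after pintool compound addition, following a 10-cycle baseline. Cells were inducible force-coupled HEK293 TREx D1, plated overnight at 30 C and loaded with no-wash calcium dye.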
D1 antagonist: human D1 dopamine receptor antagonism. AID 504652. HEK293 TREx D1 cells, calcium flux, dopamine EC80; stronger effect = lower value. activity change, negative = inhibition, % at 10 µM. P21728. 360,000 compounds, 3.2% hits; in the data active = activity change below about -30%; note: % is set by controls: 0 for no effect and ±100 for the full control effect
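Using tetracycline-induced force-coupled D1 Hek293 cells and a calcium dye, signals were followed for 180 s after compound, then for 180 s after EC80 dopamine, to detect inhibitors.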
DRD3 agonist: agonists of human D3 dopamine receptor | P35462 | D3R DiscoveRx beta-arrestin cells, luminescence, 90 min | max activation, % | 410,000 compounds, 0.58% hits | AID 652048; in the data active = max activation above about 30%; note: 0% is about no effect
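Agonist mode: compounds and dopamine controls were applied to plated cells for 90 min at 37 degrees C after an overnight attachment at 1500 cells/well. Luminescent read-out followed 30 - 60 minutes at room temperature with DiscoveRx detection reagent.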
D1 PAM: potentiators of human D1 dopamine receptor | HEK293 TREx D1 cells, calcium flux, dopamine EC20 potentiation | potentiation, % at 10 µM | 360,000 compounds, 0.036% hits | AID 504651; in the data active = potentiation above about 30%; note: 0% is about no effect
D3 antag: D3 dopamine receptor (human) antagonism; P35462; D3R cells, DiscoveRx beta-arrestin luminescence, antagonist mode; stronger effect = lower value; max response, negative = inhibition, %; 360,000 compounds, 2.5% hits; in the data active = max response below about -50%; inconclusive = no clear call, values can overlap the other calls; note: % is set by controls: 0 for no effect and ±100 for the full control effect
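Cells expressing the human receptor were seeded at 1500 cells/well, incubated overnight at 37 degrees C in 5% CO2, then exposed to library compounds with dopamine controls for 90 minutes at 37 degrees C before luminescent detection.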
An asterisk follows results filed as active; ? = inconclusive; · = no result shown; ! = a repeat was not active.

SMILES | ERG-DNA inh | D1 ag | D1 antagonist | DRD3 agonist | D1 PAM | D3 antag
O=C(COc1cccc(C(F)(F)F)c1)Nc1cccnc1 | 15.0% | 2.4 | -31.5* | -1.2 | 0.5 | -11.5
C=CCn1c(=O)/c(=C/c2ccc(O)cc2)s/c1=C(/C#N)c1nnc2n1CCCCC2 | · | 50.1* | -0.7 | -12.0 | 0.9 | -14.2
CCOC(=O)Cn1c(C(=O)OCC)cc2sccc21 | · | 2.2 | -30.5* | -3.6 | -6.1 | 4.1
CCOC(=O)C1=C(C)OC(N)=C(C(=O)OCC)C1c1cccnc1 (stereo not drawn) | -10.6% | -0.6 | -33.4* | -22.0 | -6.8 | -11.7
COc1ccc(CCNC(=O)c2cccs2)cc1OC | 2.5% | 1.4 | 4.7 | 4.3 | -4.3 | -5.1
Cc1cc(N)c(NC2=CC(=O)CC(C)(C)C2)cc1C | -2.6% | 31.4* | 15.2 | 1.7 | 3.9 | -15.5
CCN(CC)C(=O)c1ccc(-c2ccccc2)cc1 | -0.5% | 1.5 | -2.3 | -1.5 | -10.1 | -21.6
CC(C)C[C@H](NC(=O)c1nc[nH]c1C(=O)N1CCN(C(=O)OC(C)(C)C)CC1)C(=O)OCc1ccccc1 | -1.5% | -0.4 | -27.1 | 1.4 | -1.1 | 0.0
COc1cc(NC(=O)/C=C/c2ccccc2)c(C(=O)O)cc1OC | -15.0% | 2.5 | 6.2 | 7.2 | 0.9 | 1.9
O=C(Nc1ccc(Cn2cccn2)cc1)c1ccc(COc2ccc(Br)cc2)cc1 | 2.1% | 0.0 | · | 0.3 | -4.7 | -7.2
COc1ccc(N2CCN(C(=O)COC(=O)CCOc3ccc(C)cc3)CC2)cc1 | 15.4% | 10.5 | -31.5* | 0.7 | -10.1 | -5.4
Cn1ncc(C#N)c1NC(=O)C1CC(c2ccc(Cl)c(Cl)c2)=NO1 (stereo not drawn) | -5.6% | 14.1 | -25.3 | 3.1 | -2.9 | -1.8
CCCc1nc2ccc(C)cn2c1Cc1ccccc1OC | · | · | · | 2.6 | · | -2.5
COc1cc(F)cc(C2=CC(=O)C[C@H](c3ccc(F)cc3)C2)c1 | 11.0% | 2.4 | · | -16.0 | 6.6 | -78.7*
CCN(Cc1ccccc1)S(=O)(=O)c1ccc2c(c1)NC(=O)CS2 | -6.1% | 8.2 | -35.9* | 2.2 | -5.7 | 28.3
COc1ccc(Cl)c(NC(=O)NCCN2CCN(c3ccccc3)CC2)c1 | -4.2% | 6.6 | -65.1* | -6.9 | -5.8 | ?
COc1ccc(CCN2CN(S(=O)(=O)c3ccccc3)c3nc4ccccc4nc32)cc1OC | -2.5% | 3.5 | -3.2 | -3.7 | 2.3 | -23.4
O=C(COC(=O)c1cccc(NC(=O)c2ccc(Br)cc2)c1)c1ccc(Br)cc1 | -2.5% | 5.3 | -24.7 | 3.5 | 0.6 | ·
O=C(Cc1ccc(-n2cccc2)cc1)NCc1cccs1 | -3.1% | 0.6 | -34.0* | -8.8 | -8.7 | 44.9
Cc1noc(C)c1COC(=O)c1ccc2ccccc2n1 | -13.0% | 12.0 | -2.1 | -2.5 | 7.8 | -5.1
CCc1ccc(CNC(=O)C2CCCN(c3nnc(C)c4c(C)n(-c5ccc(OC)cc5)nc34)C2)cc1 (stereo not drawn) | 24.1% | 2.6 | 14.7 | 30.6* | 19.1 | ·
O=C(NCCN1CCOCC1)c1sc2ccccc2c1Cl | 6.4% | 0.6 | -0.9 | -14.5 | -4.0 | -11.9
COc1ccccc1-n1cnnc1SCC(=O)Nc1cc(C(C)(C)C)nn1-c1ccccc1 | -3.8% | -0.7 | -3.8 | 2.1 | 3.1 | 0.0
C#CCOCCOCCOCCNc1nc(N2CCN(C(=O)Cn3cc(CCCCN)nn3)CC2)nc(N2CCN(C(=O)Cn3cc(CC(C)O)nn3)CC2)n1 (stereo not drawn) | 9.2% | -1.9 | -31.7* | -4.0 | -9.7 | 0.6
CCNC(=O)C1CCCN(Cc2cc(C(F)(F)F)ccc2Cl)CC1 (stereo not drawn) | · | · | · | -19.9 | · | -75.7*
SMILES | ERG-DNA inh | D1 ag | D1 antagonist | DRD3 agonist | D1 PAM | D3 antag
CS(=O)(=O)Nc1cccc(-c2cc(F)c(S(=O)(=O)N3CCN(S(=O)(=O)c4ccc5c(c4)OCCO5)CC3)cc2F)c1 | · | 2.4 | -16.9 | · | 4.0 | ·
Cc1ccc(S(=O)(=O)N2CCC(C(=O)OCC(=O)N(C)C3CCCCC3)CC2)cc1C | 1.4% | 2.9 | -37.8* | 2.4 | -10.4 | 1.2
C(=C\c1ccccc1)/CN1CCN(C(c2cc3ccccc3o2)c2nnnn2C2CCCCC2)CC1 (stereo not drawn) | · | · | · | -12.6 | · | -76.5*
CC(C)(C)n1nnnc1C(c1cc2ccccc2o1)N1CCN(C(=O)OCc2ccccc2)CC1 (stereo not drawn) | · | · | · | -9.7 | · | -62.9*
Cn1c(=O)n(C)c2cc(N3CCCCC3)c(NC(=O)c3cccc(Cl)c3)cc21 | -12.4% | 0.2 | -19.5 | -0.2 | 1.6 | -7.9
COc1ccc(C(=S)Nc2ccc(C)cc2)cc1 | -17.5% | 2.4 | -20.7 | -11.0 | -8.3 | -67.4*
CC(=O)Oc1cccc(N2C(=O)c3ccccc3C2=O)c1 | -1.4% | 0.2 | -30.6* | -5.0 | 5.0 | 0.2
CCOc1ccc(NC(=O)CNC(=O)c2nn(-c3ccc(OC)c(OC)c3)c(=O)c3ccccc23)cc1 | 7.4% | -1.5 | -3.8 | 37.4* | 0.6 | 85.8
O=C(NCCC1=CCCCC1)C(=O)NCCc1ccc(Cl)cc1 | 2.6% | 0.8 | -0.2 | -3.4 | 3.7 | 3.9
N#CNC(=Nc1ccccc1)SCc1ccc(C(=O)O)cc1 | 9.7% | 2.4 | -1.4 | 3.6 | -2.8 | -12.3
N#Cc1ccc(-c2cccs2)nc1SCC(=O)Nc1cccc(C(F)(F)F)c1 | 15.4% | 4.4 | 5.9 | 2.3 | -0.5 | ·
CC(C(=O)Nc1ccc2c(c1)OCCO2)c1ccc([N+](=O)[O-])cc1 (stereo not drawn) | -0.6% | 101.2* | -51.0* | -2.8 | 3.9 | -1.3
Cc1ccc2cn[nH]c2c1NC(=S)NC(=O)c1ccccc1 | 5.5% | · | · | -5.2 | · | -2.3
CNS(=O)(=O)c1cccc(C(=O)NNC(=O)CN(C)S(=O)(=O)c2ccc(Cl)cc2)c1 | 3.0% | 6.0 | -2.0 | -4.5 | -0.2 | 0.8
Fc1ccc(/C=N/NC(=S)Nc2cccnc2)cc1 | -16.1% | 5.2 | 1.4 | -10.9 | -1.0 | ?
Cc1cc(C)c2c(=O)[nH]c(SCC(=O)Nc3ccc(N(C)C)cc3)nc2n1 | · | 0.6 | -35.2* | 4.9 | 12.6 | 2.4
O=C(c1cc2ccccc2oc1=O)N1CCCCCCC1 | 82.0% | 2.6 | -11.9 | 2.9 | 1.9 | -5.3
CN(C)c1cccc(C(=O)OCC(=O)NC2CCCC2)c1 | 8.4% | 2.5 | -5.5 | 2.0 | -0.8 | -5.7
